# This is one part of a sample in which the strongest signals are shown more often than they occur.
# What was measured:
# Assay in all cases: glycan array binding signal (z-score within array); higher = stronger binding
# Settings in all cases: glycan notation: IUPAC condensed, linker removed
# [1] = molecular target: Fuc(a1-2)Gal(b1-3)GalNAc(b1-3)Gal
# In short: (§1)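 From the Consortium for Functional Glycomics database, 3228 arrays were curated, keeping only those whose protein sequence was available. Binding is given as a within-array Z-score averaged across arrays sharing a protein sequence and across linkers. Negative Z-scores can be read as non-binding.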
# [2] = molecular target: Fuc(a1-2)Gal(b1-4)GlcNAc(b1-3)Gal(b1-4)GlcNAc(b1-3)Gal(b1-4)GlcNAc
# In short: as §1
# [3] = molecular target: Fuc(a1-2)Gal(b1-4)[Fuc(a1-3)]GlcNAc
# In short: as §1
# [4] = molecular target: Fuc(a1-2)Gal(b1-4)[Fuc(a1-3)]GlcNAc(b1-3)Gal(b1-4)[Fuc(a1-3)]GlcNAc
# In short: as §1
# [5] = molecular target: Fuc(a1-2)[Gal(a1-3)]Gal(b1-3)GlcNAc
# In short: as §1
# [6] = molecular target: Fuc(a1-3)[Gal(b1-4)]GlcNAc(b1-2)Man(a1-3)[Fuc(a1-3)[Gal(b1-4)]GlcNAc(b1-2)Man(a1-6)]Man(b1-4)GlcNAc(b1-4)GlcNAc
# In short: as §1
# [7] = molecular target: Fuc(a1-3)[Neu5Ac(a2-3)]Gal(b1-4)GlcNAc(b1-3)GalNAc
# In short: as §1
# [8] = molecular target: Gal(b1-3)GalNAc(a1-3)[Fuc(a1-2)]Gal(b1-4)GlcNAc
# In short: as §1
# [9] = molecular target: Gal(b1-3)[Fuc(a1-4)]GlcNAc(b1-2)Man(a1-3)[Gal(b1-3)[Fuc(a1-4)]GlcNAc(b1-2)Man(a1-6)]Man(b1-4)GlcNAc(b1-4)[Fuc(a1-6)]GlcNAc
# In short: as §1
# [10] = molecular target: Gal(b1-4)GlcNAc(b1-3)GalNAc
# In short: as §1
# [11] = molecular target: Gal(b1-4)GlcNAc(b1-6)GalNAc
# In short: as §1
# [12] = molecular target: Gal3S(b1-3)[Fuc(a1-4)]GlcNAc
# In short: as §1
# Gal3S(b1-4)GlcNAc = molecular target: Gal3S(b1-4)GlcNAc
# In short: as §1
# [13] = molecular target: GlcNAc(a1-4)Gal(b1-4)GlcNAc(b1-3)Gal(b1-4)[Fuc(a1-3)]GlcNAc(b1-3)Gal(b1-4)[Fuc(a1-3)]GlcNAc
# In short: as §1
# [14] = molecular target: GlcNAc(b1-2)Man(a1-3)[GlcNAc(b1-2)Man(a1-6)]Man(b1-4)GlcNAc(b1-4)[Fuc(a1-6)]GlcNAc
# In short: as §1
# [15] = molecular target: GlcNAc(b1-3)Gal(b1-3)GalNAc
# In short: as §1
# [16] = molecular target: Man(a1-2)Man(a1-2)Man(a1-3)Man
# In short: as §1
# Man(a1-3)[Man(a1-6)]Man = molecular target: Man(a1-3)[Man(a1-6)]Man
# In short: as §1
# [17] = molecular target: Man(a1-3)[Man(a1-6)]Man(a1-6)[Man(a1-2)Man(a1-3)]Man(b1-4)GlcNAc(b1-4)GlcNAc
# In short: as §1
# [18] = molecular target: Neu5Ac(a2-3)Gal(b1-3)GalNAc(b1-4)[Neu5Ac(a2-3)]Gal(b1-4)Glc
# In short: as §1
# [19] = molecular target: Neu5Ac(a2-3)Gal(b1-4)GlcNAc(b1-3)GalNAc
# In short: as §1
# [20] = molecular target: Neu5Ac(a2-3)Gal(b1-4)[Fuc(a1-3)]GlcNAc(b1-3)Gal(b1-4)GlcNAc
# In short: as §1
# [21] = molecular target: Neu5Ac(a2-3)Gal(b1-4)[Fuc(a1-3)]GlcNAc6S
# In short: as §1
# [22] = molecular target: Neu5Ac(a2-6)Gal(b1-4)GlcNAc(b1-2)Man(a1-3)[Neu5Ac(a2-6)Gal(b1-4)GlcNAc(b1-2)Man(a1-6)]Man(b1-4)GlcNAc(b1-4)GlcNAc
# In short: as §1
# [23] = molecular target: Neu5Ac(a2-6)Gal(b1-4)GlcNAc(b1-2)Man(a1-6)[Gal(b1-4)GlcNAc(b1-2)Man(a1-3)]Man(b1-4)GlcNAc(b1-4)GlcNAc
# In short: as §1
# [24] = molecular target: Neu5Ac(a2-6)Gal(b1-4)GlcNAc(b1-2)Man(a1-6)[Man(a1-3)]Man(b1-4)GlcNAc(b1-4)GlcNAc
# In short: as §1
# [25] = molecular target: Neu5Ac(a2-6)Gal(b1-4)GlcNAc6S
# In short: as §1
# Neu5Ac(a2-8)Neu5Ac = molecular target: Neu5Ac(a2-8)Neu5Ac
# In short: as §1
# [26] = molecular target: Neu5Ac(a2-8)Neu5Ac(a2-3)[GalNAc(b1-4)]Gal(b1-4)Glc
# In short: as §1
# [27] = molecular target: Neu5Gc(b2-6)Gal(b1-4)GlcNAc
# In short: as §1
binder,measurement,setting,value
"GALT1 115 D492A (Arabidopsis thaliana), Q8L7F9 (protein) DPMRGSHHHHHHGMASMTGGQQMGRDLYDDDDKSRLQKPYITAAASVVVTPNTTLPMEWLRITLPDFMKEARNTQEAISGDDIAVVSGLFVEQNVSKEEREPLLTWNRLESLVDNAQSLVNGVDAIKEAGIVWESLVSAVEAKKLVDVNENQTRKGKEELCPQFLSKMNATEADGSSLKLQIPCGLTQGSSITVIGIPDGLVGSFRIDLTGQPLPGEPDPPIIVHYNVRLLGDKSTEDPVIVQNSWTASQDWGAEERCPKFDPDMNKKVDDLDECNKMVGGEINRTSSTSLQSNTSRGVPVAREASKHEKYFPFKQGFLSVATLRVGTEGMQMTVDGKHITSFAFRDTLEPWLVSEIRITGDFRLISILASGLPTSEESEHVVDLEALKSPTLSPLRPLDLVIGVFSTANNFKRRMAVRRTWMQYDDVRSGRVAVRFFVGLHKSPLVNLELWNEARTYGDVQLMPFVDYYSLISWKTLAICIFGTEVDSAKFIMKTDDAAFVRVDEVLLSLSMTNNTRGLIYGLINSDSQPIRNPDSKWYISYEEWPEEKYPPWAHGPGYIVSRDIAESVGKLFKEGNLKMFKLEDVAMGIWIAELTKHGLEPHYENDGRIISDGCKDGYVVAHYQSPAEMTCLWRKYQETKRSLCCREW",glycan array binding signal (z-score),[1],1.79
same,glycan array binding signal (z-score),[2],6.73
same,glycan array binding signal (z-score),[3],8.05
same,glycan array binding signal (z-score),[4],-0.068
same,glycan array binding signal (z-score),[5],-0.352
same,glycan array binding signal (z-score),[6],-0.034
same,glycan array binding signal (z-score),[7],-0.012
same,glycan array binding signal (z-score),[8],0.06
same,glycan array binding signal (z-score),[9],-0.152
same,glycan array binding signal (z-score),[10],-0.374
same,glycan array binding signal (z-score),[11],-0.406
same,glycan array binding signal (z-score),[12],-0.223
same,glycan array binding signal (z-score),Gal3S(b1-4)GlcNAc,-0.298
same,glycan array binding signal (z-score),[13],2.05
same,glycan array binding signal (z-score),[14],2.9
same,glycan array binding signal (z-score),[15],1.5
same,glycan array binding signal (z-score),[16],0.15
same,glycan array binding signal (z-score),Man(a1-3)[Man(a1-6)]Man,-0.244
same,glycan array binding signal (z-score),[17],0.404
same,glycan array binding signal (z-score),[18],-0.335
same,glycan array binding signal (z-score),[19],-0.152
same,glycan array binding signal (z-score),[20],0.671
same,glycan array binding signal (z-score),[21],-0.172
same,glycan array binding signal (z-score),[22],0.357
same,glycan array binding signal (z-score),[23],-0.362
same,glycan array binding signal (z-score),[24],-0.139
same,glycan array binding signal (z-score),[25],0.087
same,glycan array binding signal (z-score),Neu5Ac(a2-8)Neu5Ac,-0.221
same,glycan array binding signal (z-score),[26],-0.078
same,glycan array binding signal (z-score),[27],0.041
